# High-throughput results: PubChem BioAssay, National Center for Advancing Translational Sciences (NCATS)
# HEK293 cAMP cs – counter-screen for TSHR agonists: cAMP increase in parental HEK293 | parental HEK293 CNG cAMP sensor, membrane potential fluorescence | Potency, µM (series often up to 57.1 µM), for the others: at the top dose activation, most hits filed as activators | 73,000 compounds, 2.5% hits; note: % of control where 0% means no effect; nearly all actives have a fitted effect of over 55% in size
#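 Parental HEK 293 cells stably expressing a cAMP-gated CNG channel were loaded with membrane potential dye containing 100 uM RO 20-1724 for 60 min. Compound added for 30 min; depolarization read as fluorescence intensity at 590 nm.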
# p53ts 39C tox – p53ts cell cytotoxicity, nonpermissive temperature; H1299-p53A138V viability at 39C, ATP luminescence, 24 h; AID 902; Potency, µM (top dose mostly 46.1 µM), inactives show at the top dose activity change, negative = cell killing, actives largely listed as cytotoxic; 130,000 compounds, 1.5% hits; note: % is set by controls: 0 for no effect and ±100 for the full control effect; nearly all actives have a fitted effect of over 55% in size
# p53ts 32C kill – kills p53ts cells at the permissive temperature. H1299-p53A138V at 32C, ATP luminescence viability, 24 h. Potency, µM (titrated, usually from 46.1 µM), inactives show top-dose activity change, negative = cytotoxicity, usual class: cytotoxic. 130,000 compounds, 0.93% hits. AID 924;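 note: 0% = DMSO and -100% = full killing by reference compound; nearly all actives have a fitted effect of over 55% in size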
#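 Cells: H1299 p53ts (A138V), 600/well, pre-incubated 16–30 h at 37C. Cpd up to 46 uM, 24 h, 32C. Readout: ATPlite luminescence, 20 min RT. Normalization: DMSO vs tamoxifen 100 uM. AC50 by Hill equation.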
# TSHR agonist – TSH receptor (human) agonism. Potency, µM (doses to about 57.1 µM), inactives show at the top dose activation, most hits filed as activators. 73,000 compounds, 0.48% hits. HEK293-CNG-TSHR cells (CNG channel as cAMP sensor), membrane potential dye, cAMP. P16473; active = well fitted activation curve with a large enough effect in the main read-out, with a control signal flat, not every such curve was filed as active; inconclusive = small, poorly fitted or top-dose-only effect, or a change in a side signal; inactive = no such curve, though single readings can be large or run the other way; % of control where 0% means no effect;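 note: the control signal comes from parental cells without the receptor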
# Target sequence (P16473 whole entry, looked up): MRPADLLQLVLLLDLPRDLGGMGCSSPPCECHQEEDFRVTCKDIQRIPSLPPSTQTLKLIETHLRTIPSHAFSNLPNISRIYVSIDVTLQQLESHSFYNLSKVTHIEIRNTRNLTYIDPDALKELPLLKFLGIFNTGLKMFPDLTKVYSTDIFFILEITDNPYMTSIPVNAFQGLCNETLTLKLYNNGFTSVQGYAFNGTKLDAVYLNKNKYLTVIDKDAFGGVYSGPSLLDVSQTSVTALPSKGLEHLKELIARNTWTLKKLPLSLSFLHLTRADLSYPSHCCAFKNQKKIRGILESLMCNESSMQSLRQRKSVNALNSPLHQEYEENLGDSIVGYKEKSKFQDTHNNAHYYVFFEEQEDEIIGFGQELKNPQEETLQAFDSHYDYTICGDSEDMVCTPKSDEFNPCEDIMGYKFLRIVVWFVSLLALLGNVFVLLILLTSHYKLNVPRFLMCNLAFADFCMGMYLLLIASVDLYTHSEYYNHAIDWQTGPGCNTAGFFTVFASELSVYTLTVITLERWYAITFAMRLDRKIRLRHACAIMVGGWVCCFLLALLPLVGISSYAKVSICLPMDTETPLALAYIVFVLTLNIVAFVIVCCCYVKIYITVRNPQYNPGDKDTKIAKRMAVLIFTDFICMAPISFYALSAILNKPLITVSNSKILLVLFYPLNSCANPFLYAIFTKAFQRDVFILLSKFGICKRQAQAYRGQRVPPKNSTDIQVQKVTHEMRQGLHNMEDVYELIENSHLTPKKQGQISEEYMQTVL
#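 HEK 293 cells stably expressing TSHR and a cAMP-gated CNG channel; parental CNG-only cells as counterscreen. Cells preloaded 60 min with membrane potential dye plus 100 uM RO 20-1724, then compound 30 min; fluorescence read at 590 nm.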
# IkB sig inh – inhibitors of IkB signaling in ABC-DLBCL cells; ABC-DLBCL IkBa-CBG/CBR dual luciferase ratio, 4 h; response scale: scaled: untreated 0%, proteasome inhibitor 100%; Potency, µM (highest dose often 57.1 µM), inactives show at the highest dose IkBa stabilization activation; 110,000 compounds, 0.04% hits; AID 445; active = well fitted curve in the direction sought with a large enough effect in the signal ratio, not every such curve was filed as active; inconclusive = small, poorly fitted or top-dose-only effect, or a change in a side signal; the % refers to the signal ratio;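 note: the direction sought is a rising ratio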
#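 Curves were fitted separately to fusion (green), unfused (red) and ratio luminescence, then classed by r2, magnitude and activity. Cells: OCI-Ly3, 4 h compound plus doxycycline at 37C; 10 uM MG-132 defined full response.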
# Imprint erasure – induces erasure of genomic imprints in mouse ES cells | mouse ES Peg3-LacZ reporter, beta-gal luminescence, 40 h | Potency, µM (doses to about 60.7 µM), without a hit: at the top dose activity change, positive = activation, hits mostly activators | 110,000 compounds, 0.02% hits
#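 Readout: BetaGlo luminescence (5 min, room temp) for LacZ from the normally silent maternal Peg3 allele in female Peg3LacZ-Neo ES cells. Cells 300/well, 40 h, 37C, 5% CO2. Data normalized per plate to negative controls.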
# The depositor's hits bear a star; u = inconclusive; x = no result shown; [ ] = another dose, or the depositor's remark. Only some compounds are listed: those with a hit (about 3.1% of all), similar ones and a draw of the others. Unless noted, calls come from the whole dose curve; as a rule, active = well fitted curve in the direction sought with a large enough effect; inconclusive = small, poorly fitted or top-dose-only effect, or another doubt; inactive = no such curve, though single readings can be large; an effect the other way counts as inactive or inconclusive. Potency is the fitted concentration of half-maximal effect.
SMILES,HEK293 cAMP cs,p53ts 39C tox,p53ts 32C kill,TSHR agonist,IkB sig inh,Imprint erasure
CCCCN(C(=O)C1CCC(CNS(=O)(=O)c2cccc3nsnc23)CC1)c1ccccc1 (stereo not drawn),x,3.6%,71.1%,x,u,-9.4%[10.9 µM]
CCOC(=O)CSc1nc2cc3c(cc2c(=O)n1CCCC(=O)NCc1ccc2c(c1)OCO2)OCO3,x,u,1.8%,x,-0.5%,-11.1%[10.9 µM]
O=C(Nc1ccccc1C(F)(F)F)c1noc2c1CCCCC2,x,12.6µM*,12.6µM*,x,2.7%,-8.8%[10.9 µM]
CC1=N[C@@](C)(COC(=O)[C@]2(C)N[C@](C)(CO)CO2)COC1=O,0.2%[11.4 µM],-0.7%[9.22 µM],-1.6%[9.22 µM],0.0%[11.4 µM],1.4%[11.4 µM],-7.3%[10.9 µM]
CC1=C(C(=O)Nc2ccccc2C)C(c2ccccn2)n2nc(SCc3ccccc3F)nc2N1 (stereo not drawn),x,6.31µM*,-14.4%,x,2.4%,1.7%[10.9 µM]
Cc1c(C(=O)O)nc(/C=C\C(=O)O)[nH]c1=O,0.2%[11.4 µM],-0.2%[9.22 µM],1.4%[9.22 µM],2.7%[11.4 µM],-1.0%[11.4 µM],-7.7%[10.9 µM]
O=S(=O)(c1ccc(F)c2ccccc12)N1CCCCC1,31.6µM*,-11.9%,22.9%,u,0.4%,-4.3%
N#CC(=C1CCCC1)c1nc(-c2ccccc2O)cs1,u,12.6µM*,10µM*,u,0.0%,-74.5%
CCCSc1ncc(Cl)c(C(=O)Nc2ccc(S(=O)(=O)N(C)c3ccccc3)cc2)n1,x,8.4%,0.0%,x,-1.9%,-11.9%[10.9 µM]
COc1ccc(NC(=O)CSc2nc3ccccc3n2CC(=O)N2CCCC(C)C2)cc1 (stereo not drawn),x,-24.7%,3.2%,x,-0.6%,12.3%[10.9 µM]
O=C(Nc1ccc(N2CCCCC2)cc1)c1ccccc1,-12.1%,12.6µM*,5.01µM*,-0.2%,x,x
CCN(C(=O)CCn1cnc2onc(-c3ccc(F)cc3)c2c1=O)c1ccc(OC)cc1,x,9.9%,21.0%,x,-1.6%,-8.2%[10.9 µM]
O=C(CSc1nnc(Cc2cccs2)n1C1CCCCC1)N1CCCc2ccccc21,12.6µM*,-14.0%,10.5%,u,u,-17.6%
COC(=O)CSc1nnc(-c2ccccc2O)n1-c1ccc(C)cc1,u,-5.2%,0.3%,u,-0.8%,-7.9%
CC(=O)Nc1ccc(NC(=O)c2nc(S(=O)(=O)Cc3ccc(F)cc3)ncc2Cl)cc1,x,10µM*,-17.9%,x,0.4%,-37.1%[10.9 µM]
COc1ccc(Cn2c(=O)c3ccccc3n3c(-c4cccc(OC)c4OC)nnc23)cc1,x,3.1%,-5.7%,x,-1.6%,-17.7%[10.9 µM]
O=C(CSc1nnnn1C1CCCC1)N1CCCc2ccccc21,u,-16.1%,0.0%,u,-0.6%,-14.6%
Cc1nc(NC(=O)c2ccc(Br)s2)sc1C(=O)N(C)C,-3.4%,u,12.6µM*,-6.1%,-1.0%,-47.5%
COc1ccc(S(=O)(=O)N2CCC(N3CCN(Cc4ccc(F)cc4)C(=O)C3=O)CC2)cc1,x,-5.5%,u,x,0.2%,12.3%[10.9 µM]
N[C@@](CCc1ccccc1)(C(=O)O)c1ccccc1,-2.4%[11.4 µM],-4.0%[9.22 µM],2.2%[9.22 µM],-4.0%[11.4 µM],-1.1%[11.4 µM],2.5%[10.9 µM]
Cc1cc(NC(=O)CCCS(=O)(=O)c2nc(-c3cccs3)cc(C(F)(F)F)n2)no1,6.4%,u,u,10.0%,u,-31.2%
CCCN(CCC)S(=O)(=O)c1cccc(C(=O)Nc2ccc3c(c2)OCO3)c1,15.8µM*,-12.5%,15.0%,u,u,-5.0%
O=C(Nc1ccc(Cl)cc1)C1CCCN(S(=O)(=O)c2ccc3[nH]c(=O)ccc3c2)C1 (stereo not drawn),x,1.9%,-22.4%,x,u,u
CN(C)C(=O)c1ccc(-c2nc(N3CCOCC3)c3ccccc3n2)cc1,-9.1%,-9.8%,u,2.6%,0.0%[11.4 µM],u
CC(CNC(=O)c1cc2ccccn2n1)c1ccccc1 (stereo not drawn),x,-12.0%,-3.2%,x,u,-8.7%[10.9 µM]
SMILES,HEK293 cAMP cs,p53ts 39C tox,p53ts 32C kill,TSHR agonist,IkB sig inh,Imprint erasure
COC(=O)CNC(=O)Nc1cc(C(=O)NCc2ccc(C)cc2)ccc1N1CCCC1,x,-14.4%,-2.6%,x,0.9%,-7.1%[10.9 µM]
O=C(c1cc(-c2ccc(O)cc2)on1)N1CCc2ccccc2C1,20µM*,8.6%,5.2%,u,u,-24.2%
O=C(COc1ccc(Cl)cc1Cl)Nc1ccc(Cl)cn1,u,5.01µM*,5.01µM*,u,6.8%,-61.7%
COc1ccccc1N(C(=O)c1snc(C(N)=O)c1N)C(C(=O)NC1CCCC1)c1ccco1 (stereo not drawn),1µM*,-2.6%,1.5%,u,u,-11.2%
Cc1cc(C)cc(OCC(=O)Nc2cccc(-c3nnc(-c4ccco4)o3)c2)c1,25.1µM*,-4.1%,1.2%,u,-0.3%,-32.2%
COc1ccc2nc(C)cc(Nc3ccc(Cl)c(Cl)c3)c2c1,x,12.6µM*,u,x,u,-13.2%[10.9 µM]
COC(=O)C1=C(C)NC(C)=C(C(=O)OC)C1C1CC=CCC1 (stereo not drawn),20.6%,10.5%,21.0%,20µM*,x,x
CC(C)CCn1c(SCc2cccc(F)c2)nc2ccsc2c1=O,x,-26.2%,-4.1%,x,-1.7%,-4.4%[10.9 µM]
O=C(NCc1ccccc1Cl)c1ccc2c(O)c(S(=O)(=O)c3ccccc3)c(=O)[nH]c2c1,x,-11.5%,-1.8%,x,-0.5%,-7.8%[10.9 µM]
c1ccc(-c2cnc(CSc3ncnc4sccc34)o2)cc1,15.8µM*,u,4.6%,u,u,5.1%
CCOC(=O)c1cnc2ccc(Cl)cc2c1Nc1ccc(N2CCOCC2)cc1,x,-18.9%,-27.5%,x,u,-16.2%[10.9 µM]
C=CCOC(=O)C(C(C)=O)C(NC(=O)OC)c1ccc(Cl)cc1 (stereo not drawn),12.9%[11.4 µM],-4.1%[9.22 µM],-2.6%[9.22 µM],x,x,x
CCC1CCCCN1C(=O)CSc1nc2c([nH]c3ccccc32)c(=O)n1C (stereo not drawn),31.6µM*,22.1%,-10.6%,u,-0.6%,-5.7%
Cc1ccc(NC2=C/C(=N\S(=O)(=O)c3cccs3)c3ccccc3C2=O)c(C)c1,x,7.08µM*,3.16µM*,x,x,x
CCOC(=O)c1ccc(N2C(=O)c3n[nH]c(-c4cccs4)c3C2c2cccc(F)c2)cc1 (stereo not drawn),x,6.31µM*,16.6%,x,u,-6.7%[10.9 µM]
